Test results from ChEMBL document CHEMBL3988442, “University of Dundee, Small-Polar-MMV Screening Library” (2021).
The campaign covered roughly 48,000 compounds. About 13,000 (27%) showed an effect of 50% or more. This is one part of the list.

These compounds were tested on Wolbachia pipientis (assay: Anti-Wolbachia Cell-Based Screen). Conditions: 5 µM.
Format: functional
Set-up: scale not given: in the data most compounds retested in dose-response had high values

| SMILES | Percent Effect [%] |
| --- | --- |
| COC(=O)CCC(=O)N1CCC2(CN(Cc3cccc(Cl)c3)C2)C1 | 11.86 |
| CCC(C)Oc1cc(C(=O)Nc2nnc(C(C)C)[nH]2)ccn1 (configuration not stated) | -13.47 |
| Cn1cc(N2CCCC(Nc3ccc4c(c3)CCC(=O)N4)C2=O)cn1 (configuration not stated) | -0.6283 |
| Cc1nc(CN(C)C2CCN(CCn3cc(C#N)cn3)C2)no1 (configuration not stated) | 105.6 |
| Cc1nnc(N2CCC(CNC(=O)OC(C)(C)C)CC2)c(C#N)c1C | -3.272 |
| C[C@@H]1CN(Cc2ccccc2)CCN1C(=O)NCc1nccs1 | -1.817 |
| CCNC(=O)NC(=O)CN1CCC(c2c[nH]c3ccc(OC)cc23)CC1 | -12.44 |
| O=C(c1ccccn1)N1CCN(C(c2ccccc2)C(F)(F)F)CC1 (configuration not stated) | 20.54 |
| CC(c1nc(C(C)(C)C)no1)N1CCN(C(=O)CN2CCOCC2)CC1 (configuration not stated) | 87.21 |
| CC(C)(C)c1nc(CC(=O)NC2CCN(C3CC3)C2)cs1 (configuration not stated) | -2.238 |
| COCC1CCCN(C(=O)c2ccccc2NCc2cccnc2)C1 (configuration not stated) | 97.72 |
| CCCC(=O)N1CCC2(CC1)COC2 | -43.8 |
| Cc1cccc(C(C(=O)NCCCc2ccccn2)N(C)C)c1 (configuration not stated) | 0.3434 |
| COc1ccnc(CN(C)C(=O)CSc2nnc(N)s2)c1 | 0.9714 |
| CC(=O)NCc1ccc(S(=O)(=O)NC(=O)c2ccc3c(c2)CCO3)s1 | -11.39 |
| CC(C#N)CSc1ccccc1NCC(=O)NC(C1CC1)C1CC1 (configuration not stated) | -11.19 |
| COc1ccc(CN(C)C(=O)CCC(=O)c2cccs2)c(OC)c1OC | -8.068 |
| O=C(NC1CCN(c2ccc(-c3ccccc3F)nn2)C1)C1CCC1 (configuration not stated) | -17.95 |
| CC1CCN(C)c2ccccc2N1C(=O)c1ccn(C)c(=O)c1 (configuration not stated) | -9.489 |
| CCOCCN1CCN(Cc2nnc(-c3occc3C)o2)CC1 | -3.196 |
| Cc1cccc(-c2ccc(C(=O)NCCN3CCOCC3)c(=O)[nH]2)c1 | 3.561 |
| Cc1nnc(SCC(=O)NCC(c2ccccc2Cl)N(C)C)s1 (configuration not stated) | -0.8898 |
| CN1CC[C@H]2[C@H](C[C@@H](Cn3cncn3)N2c2nccs2)C1 | -5.255 |

| SMILES | Percent Effect [%] |
| --- | --- |
| CCC(=O)NCC(=O)Nc1c(C)cnn1Cc1cc(F)ccc1F | -6.238 |
| CN1CC(C(=O)N(C)Cc2cc(-c3cccnc3)no2)NC1=O (configuration not stated) | -3.484 |
| Cc1cc2c(cc1Cl)C=CC1(CCN(CC(=O)N3CCCC3)CC1)O2 | 122.5 |
| CCOc1ccc(Cl)cc1CNCCCn1ccnc1 | -4.437 |
| COc1cccc(CN2CCC3(CC(Nc4ccncn4)C3)C2)c1F (configuration not stated) | 97.57 |
| Cc1cnc(C)c(N2CCN(Cc3ccc(C)c(C)c3)CC2)n1 | -24.43 |
| Cc1cc(Br)ccc1C(=O)N(C)CCNS(C)(=O)=O | -13.91 |
| CC(=O)NCCNC(=O)Nc1ccc(C)cc1OCc1ccccc1 | -17.41 |
| O=S(=O)(N1CCCC1)N(Cc1ccccc1)CC1CCCO1 (configuration not stated) | 124.5 |
| Fc1ccc(CN2CCCC3(CCN(Cc4ncc[nH]4)C3)C2)cc1F (configuration not stated) | 2.586 |
| O=C(O)c1nc(SCc2ccc(F)cc2)ncc1Br | 202.4 |
| CCN1CC(C(=O)N2CC(Oc3ccccc3Cl)C2)CC1=O (configuration not stated) | -26.5 |
| CC1CCN(C(=O)[C@H]2C[C@@H]3CCN(CC4CCOCC4)C[C@H]3O2)CC1.O=C(O)C(F)(F)F | -1.273 |
| CCc1nnc2n1CC(CNCc1ccncc1)CC2 (configuration not stated) | -8.895 |
| Cc1nn(C)c(C)c1C1CCCN1C(=O)c1ccc(Cl)o1 (configuration not stated) | -7.187 |
| NC(=O)C(NCc1cccs1)c1ccccc1 (configuration not stated) | 8.593 |
| CNC(=O)[C@@H]1CN(C(=O)CCOC)C[C@H]1c1ccnc(N2CCCC2)n1.Cl | 97.41 |
| CN(Cc1ccccc1O)C(=O)Nc1cc(F)cc(N2CCCC2)c1 | -6.524 |
| Cc1cc(-c2ccncc2)ccc1OCC(N)=O | -1.496 |
| Cc1cccc(CN2CCN(C(=O)c3cc(Cl)c[nH]c3=O)CC2)c1 | -10.72 |
| CNC(=O)NC(=O)CCSc1ccccc1Cl | -6.595 |
| CCN(CC)C(=O)[C@@H]1C[C@H](N)CN1c1nnc(-c2ccccc2)s1 | 5.055 |
| Cc1cnc(CNc2ccccc2CN(C)C(=O)c2cccs2)o1 | 6.302 |

| SMILES | Percent Effect [%] |
| --- | --- |
| CN(Cc1cccnc1)C1CC2(CCN(C(=O)c3cnccn3)CC2)C1 | -5.762 |
| CN(C)Cc1nnc2n1CCCN(C(=O)c1c[nH]cn1)C2 | -1.146 |
| CN(Cc1cc(C(C)(C)C)n[nH]1)C(=O)c1cn2ccsc2n1 | 85.98 |
| COCC1CN(C(=O)c2cccc(C)n2)Cc2nccn2C1.O=C(O)C(F)(F)F (configuration not stated) | -3.838 |
| CCCS(=O)(=O)N1CCC2(CC1)CN(c1ccccn1)CCO2.O=C(O)C(F)(F)F | 3.761 |
| Cc1cc(N2CCCC(O)(CN(C)C(=O)CCN)C2)c2cnccc2n1 (configuration not stated) | 91.76 |
| Cc1nc(O)c2nnn(C[C@H]3CCCN3C(=O)C(C)(C)C)c2n1 | 2.685 |
| Cc1ccc(C(=O)N2CC[C@H](N3CCOCC3)[C@H](CCCO)C2)cc1O | -3.81 |
| Cc1cc(CN(C)CC2CC(C3CCCCC3)=NO2)no1 (configuration not stated) | 7.354 |
| CC(NCCn1cccn1)c1ccc(F)cc1F (configuration not stated) | 14.02 |
| O=C(NC[C@@H]1CCCO1)c1cccnc1N1CCCC1c1ccccc1 (some centres not stated) | 120.1 |
| CCOCC(=O)N1CCC2(CC1)CN(Cc1cccnc1)C(=O)CO2 | 106.9 |
| O=C(NCC1CC1)C1CN(C(=O)Cc2cccs2)CC12CCOCC2 (configuration not stated) | 5.816 |
| O=C(c1ccnc(N2CCOC(C(F)(F)F)C2)c1)N1CCOCC1 (configuration not stated) | 126.7 |
| CC(C)CCc1noc(CN2CCCC(CNS(N)(=O)=O)C2)n1 (configuration not stated) | -3.11 |
| O=C1CC(NS(=O)(=O)c2ccc(F)c(Cl)c2)CN1 (configuration not stated) | 135.6 |
| COc1cccc(N2CCN(Cc3cccc(CCN)c3)CC2=O)c1 | 112.7 |
| COc1ccc(Cl)cc1CC(=O)NS(=O)(=O)c1ccc(C(N)=O)cc1 | 102.7 |
| COCC(=O)NCC(Cc1cccc(F)c1)n1cccc1 (configuration not stated) | 5.07 |
| CC(c1ccc(Cl)cc1)N1CCN(CCS(C)(=O)=O)CC1 (configuration not stated) | 6.907 |
| c1ccc(-c2noc(C3CCN(CCCn4cncn4)CC3)n2)cc1 | -0.715 |
